Results taken from PubChem BioAssay (NCI).
This is part of a sample that, as a whole, favours compounds with a hit. Of some 83,000 tested, about 20% had one in any assay.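 Interpretation: 100, growth as untreated; towards 0, rising growth inhibition; 0, no net growth; 0 to -100, cell death. Compounds scoring below 10 were considered active.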 Activity calls are given as the source filed them.

Legend:
Assay in all cases: NCI-60 one-dose screen, 48 h (100 = growth as untreated, 0 = no growth, -100 = all killed)
[1] = tested on: NCI-H23 lung; conditions: 10 µM unless noted
[2] = tested on: NCI-H226 lung; conditions: 10 µM unless noted
[3] = tested on: NCI-H322M lung; conditions: 10 µM unless noted
[4] = tested on: HOP-62 NSCLC; conditions: 10 µM unless noted
[5] = tested on: NCI-H460 lung; conditions: 10 µM unless noted
[6] = tested on: HOP-92 NSCLC; conditions: 10 µM unless noted
[7] = tested on: NCI-H522 lung; conditions: 10 µM unless noted
[8] = tested on: A549/ATCC NSCLC; conditions: 10 µM unless noted
[9] = tested on: 786-0 renal; conditions: 10 µM unless noted
[10] = tested on: COLO 205 colon; conditions: 10 µM unless noted
[11] = tested on: DU-145 prostate; conditions: 10 µM unless noted
[12] = tested on: K-562 leukemia; conditions: 10 µM unless noted
[13] = tested on: MALME-3M melanoma; conditions: 10 µM unless noted
[14] = tested on: MDA-MB-231 breast; conditions: 10 µM unless noted
[15] = tested on: RXF 393 renal; conditions: 10 µM unless noted
[16] = tested on: SF-268 CNS; conditions: 10 µM unless noted
[17] = tested on: SF-295 CNS; conditions: 10 µM unless noted
[18] = tested on: SF-539 CNS; conditions: 10 µM unless noted
[19] = tested on: UACC-257 melanoma; conditions: 10 µM
[20] = tested on: M14 melanoma; conditions: 10 µM unless noted

Measured: growth

O=C(/C=C/c1cccc(O)c1)c1ccc(O)cc1
inactive: [1] 72% | [2] 103% | [3] 88.5% | [4] 79.9% | [5] 92.8% | [6] 104% | [7] 65.6% | [8] 90.1% | [9] 85% | [10] 120% | [11] 15.8% | [12] 23.2% | [13] 106% | [14] 89.3% | [15] 94.8% | [16] 89.9% | [17] 98.2% | [18] 43.3% | [19] 95.3%

COc1ccc(/C=N/Nc2nc(N/N=C/c3ccc(OC)cc3O)nc(N3CCOCC3)n2)c(O)c1
active: [15] -16.2%
inactive: [1] 86.3% | [2] 69.4% | [3] 59.7% | [4] 64.8% | [5] 23.5% | [6] 88.6% | [7] 80.9% | [8] 53% | [9] 14.7% | [10] 63.5% | [11] 57.8% | [12] 28% | [13] 67.6% | [14] 70.3% | [16] 53.8% | [17] 31.3% | [18] 47.3% | [19] 55.8%

N=c1c2cc(-c3ccccc3)oc2ncn1/N=C/c1ccccc1
inactive: [1] 98.1% | [2] 98.9% | [3] 94.5% | [4] 87.4% | [5] 57.6% | [6] 92% | [7] 42.1% | [8] 71.2% | [9] 78.6% | [10] 88.1% | [11] 96.7% | [12] 27.6% | [13] 48.9% | [14] 95.1% | [15] 49.4% | [16] 89% | [17] 84.3% | [18] 85.8% | [19] 85.6%

O=C(Nc1ccc(F)cc1)c1cc(-c2ccc(F)cc2F)ccc1O
active: [1] 1.86% | [2] 5.87% | [3] 9.89% | [5] 4.82% | [6] -26.6% | [7] -4.42% | [13] -10.5% | [15] -21.1% | [19] -20.7%
inactive: [4] 12% | [8] 30.6% | [9] 15.5% | [10] 96.4% | [11] 16% | [12] 15.4% | [14] 17.6% | [16] 14.8% | [17] 25% | [18] 15.6%

O=c1oc2ccc(-c3ccc(F)cc3F)cc2c(=O)n1-c1cccc(C(F)(F)F)c1
inactive: [2] 13.4% | [4] 15% | [9] 14.7% | [10] 87.3% | [11] 15.6% | [12] 12.9% | [16] 16.1% | [18] 11.6%
active: [1] 0.0881% | [3] 3.52% | [5] 4.79% | [6] -25.6% | [7] 0.254% | [8] 9.67% | [13] -14.7% | [14] -4.78% | [15] -24.7% | [17] -17.3% | [19] -9.2%

CN1C(=O)N(C)C2Nn3c(s/c(=C\c4ccccn4)c3=O)=NC21 (stereo not given)
inactive: [1] 108% | [2] 103% | [3] 103% | [4] 100% | [5] 110% | [6] 107% | [7] 92.3% | [8] 103% | [9] 104% | [10] 110% | [11] 111% | [12] 108% | [13] 82.4% | [14] 99.5% | [15] 110% | [16] 103% | [17] 104% | [18] 101% | [19] 96%

O=C(NNc1nc2cc(F)cc(F)c2n2cccc12)c1ncccn1
inactive: [1] 11.2% | [3] 25.5% | [4] 19.7% | [6] 61.2% | [8] 18.7% | [10] 16.9% | [11] 20.6% | [12] 17.8% | [13] 25.9% | [14] 34.9% | [15] 33% | [16] 13.6% | [17] 12.6% | [19] 12.9%
active: [2] -2.14% | [5] 6% | [7] -2.87% | [9] 0.547% | [18] -0.152% | [20] -18.1%

COc1ccc(S(=O)(=O)NCCCNc2nccc(-n3cnc4ccccc43)n2)cc1
inactive: [1] 91.9% | [2] 73.2% | [3] 104% | [4] 94.9% | [5] 97.3% | [6] 75.8% | [7] 81.1% | [8] 106% | [9] 95.9% | [10] 108% | [11] 100% | [12] 78.8% | [13] 107% | [14] 84.1% | [15] 80.6% | [16] 91.6% | [17] 90.5% | [18] 83.9% | [19] 100%

Fc1ccc(-c2cc3nc(C(Cl)Cl)nc(-c4cccs4)n3n2)cc1
inactive: [1] 35.2% | [2] 95% | [7] 78.9% | [9] 58.2% | [12] 44.5% | [13] 62.5% | [16] 13.3% | [19] 46.2%
active: [3] -9.31% | [4] 5.82% | [5] -32.8% | [6] -6.12% | [8] -14.2% | [10] -23.1% | [11] -21.8% | [14] -15.2% | [15] -44.1% | [17] -7.41% | [18] -2.29%

Cc1ccc(NC(=O)c2ccc(CN3CCN(C)CC3)c(C(F)(F)F)c2)cc1Oc1ccc(-c2[nH]nc3ncnc(N)c23)cc1
inactive: [1] 90.1% | [2] 78.4% | [3] 96.2% | [4] 99.4% | [5] 93.5% | [6] 103% | [7] 84.9% | [8] 78.6% | [9] 70.9% | [10] 52.5% | [11] 95.3% | [14] 67.5% | [15] 42.3% | [16] 88% | [17] 82.8% | [18] 60.2% | [19] 58.5%
active: [12] 2.49% | [13] -12%

COc1ccc(-c2nn(-c3ccccc3)cc2/C=C/C(=O)c2ccc(NC(=O)CCCCCCC(=O)NO)cc2)cc1
inactive: [1] 113% | [2] 112% | [3] 96.3% | [4] 107% | [5] 108% | [6] 125% | [7] 92.4% | [8] 96% | [9] 69.8% | [10] 115% | [11] 97.6% | [12] 84.6% | [13] 137% | [14] 99% | [15] 63.8% | [16] 108% | [17] 119% | [18] 105% | [19] 114%

CCC(CC)N1C(=O)/C(=c2\sc3n(c2=O)C2C(NN=3)N(CC)C(=O)N2CC)c2ccccc21 (stereo not given)
inactive: [2] 53.6% | [3] 61% | [4] 29.6% | [6] 86.7% | [7] 20.1% | [8] 26% | [9] 34.9% | [13] 70% | [14] 32.8% | [16] 35.7% | [19] 69.6%
active: [1] 7.64% | [5] 4.83% | [10] -13.2% | [11] 7.43% | [12] 9.31% | [15] 9.61% | [17] 7.59% | [18] 3.34%

C#Cc1ccc(NC(=O)c2ccc(/C=C/C(=O)c3nccn3C)cc2)c(F)c1
active: [4] 2.11% | [5] 6.28% | [18] -22.5%
inactive: [1] 11.4% | [2] 42.8% | [3] 19.8% | [6] 67.5% | [7] 20.4% | [8] 19.9% | [9] 37.7% | [10] 73% | [11] 27.5% | [12] 12% | [13] 89.8% | [14] 23.6% | [15] 10.5% | [16] 28% | [17] 26.1% | [19] 64.7%

CS(=O)(=O)c1ccc(-c2nn(-c3ccccc3)cc2/C=C/C(=O)c2ccc(Br)cc2)cc1
inactive: [1] 100% | [2] 101% | [3] 95.4% | [4] 105% | [5] 93.9% | [6] 114% | [7] 82.6% | [8] 96.5% | [9] 91.5% | [10] 113% | [11] 100% | [12] 47.3% | [13] 71.3% | [14] 88.3% | [15] 93.7% | [16] 99.4% | [17] 104% | [18] 102% | [19] 96.3%

Cc1ccc(NC(=O)c2ccc(CN3CCN(C)CC3)c(I)c2)cc1Oc1ccc(-c2[nH]nc3ncnc(N)c23)cc1
inactive: [1] 87.9% | [2] 91.8% | [3] 89.8% | [4] 105% | [5] 90.4% | [6] 83.4% | [7] 46.6% | [8] 66.1% | [10] 53% | [11] 99.6% | [14] 39.3% | [15] 44.9% | [16] 90.3% | [17] 78.4% | [18] 67.5%
active: [9] -74.7% | [12] 1.61% | [13] -72.7% | [19] -46.4%

O=S(=O)(NCCCNc1nccc(-n2cnc3ccccc32)n1)c1ccc(F)cc1
inactive: [1] 70.4% | [2] 64.1% | [3] 99.5% | [4] 82.7% | [5] 79.7% | [6] 87.9% | [7] 68.5% | [8] 88.8% | [9] 97.7% | [10] 86% | [11] 87.2% | [12] 37.2% | [13] 86.1% | [14] 74.4% | [15] 163% | [16] 86.3% | [17] 70.6% | [18] 86.2% | [19] 66.2%
